Laboratory results from PubChem BioAssay (NCI).
This is part of a sample that, as a whole, favours compounds with a hit. Of some 79,000 tested, about 15% had one in any assay. Rule as the data show it: active = growth inhibition above about 70%; inactive = the rest. Where a SMILES comes first, the peptide text is derived from it. Bridges are numbered along the chain shown (N, C = ends). [ ]: non-standard residue; d: D form. The star is where a group is joined. ξ: configuration not given here. NMeY = CN[C@@H](Cc1ccc(O)cc1)C(=O)O; Cbz = O=C(OCc1ccccc1)*; ξA = CC(N)C(=O)O

Legend:
[1] = NCI Yeast Anticancer Drug Screen. Data for the rad50 strain (AID 155);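 also: 0% = growth of vehicle-only cultures of the same strain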; conditions: S. cerevisiae rad50 strain growth inhibition; at 50.0 µM; stronger effect = higher value
How it was run: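 Growth of the mutant yeast was measured after compound exposure and referenced to vehicle-treated cultures.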

[2] = NCI Yeast Anticancer Drug Screen. Data for the mec2-1 strain (AID 157); conditions: S. cerevisiae mec2-1 strain, at 50.0 µM, stronger effect = higher value
How it was run: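 Readout is yeast growth inhibition, normalised to vehicle-treated controls, in the mec2-1 strain exposed to compound.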

[3] = NCI Yeast Anticancer Drug Screen. Data for the sgs1 mgt1 strain (AID 161);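 also: 0% = growth of cultures given vehicle only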; conditions: S. cerevisiae sgs1 mgt1 strain, at 50.0 µM, stronger effect = higher value
How it was run: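 Growth of a repair-deficient yeast mutant was monitored after compound treatment and expressed as inhibition relative to vehicle-treated cultures.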

[4] = NCI Yeast Anticancer Drug Screen. Data for the cln2 rad14 strain (AID 165);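 also: 0% = growth equal to vehicle treated cultures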; conditions: S. cerevisiae cln2 rad14 strain, at 50.0 µM, stronger effect = higher value
How it was run: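 Relative to vehicle controls, growth inhibition of compound-treated cln2 rad14 yeast was recorded.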

[5] = NCI Yeast Anticancer Drug Screen. Data for the mlh1 rad18 strain (AID 175); conditions: S. cerevisiae mlh1 rad18 strain growth inhibition; at 50.0 µM; stronger effect = higher value
How it was run: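 Test agents were incubated with a yeast strain of defined genotype (DNA damage repair defect). Inhibition of growth was derived by comparison with vehicle-exposed cultures.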

[6] = NCI Yeast Anticancer Drug Screen. Data for the bub3 strain (AID 167); conditions: S. cerevisiae bub3 mutant strain, at 50.0 µM, stronger effect = higher value
How it was run: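 Whole-cell yeast assay. The mutant strain was incubated with compounds, and growth inhibition was determined by comparison with vehicle-treated cells.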

Measured: growth inhibition

COC(=O)C1C(O)C(C)C(O)C(C)(O)C=C(C)C2=C3C(=C(C)C(=O)c4c(O)c(c(C)c(OC(C)=O)c43)NC(=O)C(C)=C/C=C\C(C)(O)C(O)C(C)C1O)OCO2 (stereo not given)
inactive: [1] 14.3% | [2] 1.65% | [3] 0.85% | [4] -1.55% | [5] 6.25%

CC(=O)c1cc(Cl)ccc1Cl
inactive: [1] 23.9% | [2] -6.2% | [3] -0.8% | [4] 33% | [5] 26.1%

C=C(C)C(=O)NC(N)=NC#N
inactive: [1] -44% | [2] -9.25% | [3] -5.4% | [4] -13.8% | [5] 6.15%

COC(=O)C(C)NC(=O)C(C)NC(=O)c1cc(OC)c(OC)c(OC)c1 (stereo not given)
inactive: [1] 28.2% | [2] 17.8% | [3] 17.4% | [4] 17.1% | [5] 15.8%

O=C(O)CC(Cc1ccc2c(c1)OCO2)C(=O)O (stereo not given)
inactive: [1] -5.6% | [2] -2.35% | [3] -34.2% | [4] -33.9% | [5] 2.55%

COC(=O)C1C2CC3C(C2=O)C31 (stereo not given)
inactive: [1] 6.45% | [2] -4.7% | [3] 4.45% | [4] 21.1% | [5] 6.85%

CCOC(=O)C1CSSCC(N)C(=O)N1 (stereo not drawn) (H-Cys-Cys-OEt; disulfide 1-2; configuration not given here)
inactive: [1] 5.65% | [2] -1.25% | [3] -11.6% | [4] -48.8% | [5] 4.7%

Cc1ccc2ncccc2c1
inactive: [1] -2.75% | [2] -18.1% | [3] 1.8% | [4] -12.4% | [5] -6.45%

COC1CC(NC(C)=O)C2OC(c3ccccc3)OCC2O1 (stereo not given)
inactive: [1] 4.35% | [2] 11.2% | [3] -10.2% | [4] 6.1% | [5] 4.45%

CCOC(=O)/C(=C/c1ccc(N(CCC#N)CCC#N)cc1C)NC(=O)/C=C/c1ccccc1
inactive: [1] -2.25% | [2] -5.85% | [3] -16.2% | [4] -20.6% | [5] -9.65%

CCc1cccc(C(=O)NCCN(C)C)c1[N+](=O)[O-]
inactive: [1] -10.4% | [2] -17.9% | [3] -12.2% | [4] 22% | [5] -5%

O=C(O)c1ccc(C(=O)c2ccc(Cl)cc2)cc1
inactive: [1] 31.9% | [2] 44.5% | [3] 42.4% | [4] -6.35% | [5] 34.6%

CC(C)(C)c1cc(O)c(C(=O)O)cc1O
inactive: [1] 39.6% | [2] 29.6% | [3] 44.8% | [4] 17.6% | [5] 33.9%

Nc1cccc(S(=O)(=O)Nc2ccccc2)c1
inactive: [1] 19.6% | [2] 25.6% | [3] 1.55% | [4] -6.6% | [5] 10%

Br[C@H]1CC2CCC1C2 (stereo not given in full)
inactive: [1] 23.1% | [2] -23.9% | [3] 2.9% | [4] 6.9% | [5] 5.65%

CCCCCCCCCCCCCCCCN(C)C(=S)c1ccc(OC)cc1
inactive: [1] 25.4% | [2] -3.4% | [3] -1.8% | [4] -3.15% | [5] -8.4%

O=C(/C=C/c1ccc(F)c(F)c1)OCCc1ccccc1
inactive: [1] 28.1% | [2] 29% | [3] 32.7% | [4] 28.9% | [5] 27.2%

Cc1cc2nc(-c3cc4cc(Cl)cc(Cl)c4oc3=O)[nH]c2cc1C
inactive: [1] 10.6% | [2] 17.8% | [3] 2.7% | [4] -5.4% | [5] -0.4%

CC(=Nc1ccccc1)Nc1ccccc1
inactive: [1] -5.45% | [2] 3.3% | [3] 18.1% | [4] -20.6% | [5] 48.1%

O=S(=O)(O)c1cc(O)ccc1O.O=S(=O)(O)c1cc(O)ccc1O.[NH-]C1CCCCC1[NH-].[Pt+2]
inactive: [1] 17.6% | [2] -4.85% | [3] -5.2% | [4] 4.8% | [5] -3.25%

CC1CC=CCC1(C(=O)O)C(=O)O (stereo not given)
inactive: [1] 0.6% | [2] 10.1% | [3] -10.2% | [4] -2.05% | [5] -24.1%

Cc1nnc2n1N=C(c1ccc(-c3ccc([N+](=O)[O-])cc3)o1)CS2
inactive: [1] 10.7% | [2] 3.1% | [3] -1.75% | [4] 12.1% | [5] 10.8%

CCCCON1C[C@@H](O)C(O)[C@@H](O)C1 (stereo not given in full)
inactive: [1] -25.9% | [2] 8.9% | [3] -37.9% | [4] -13.2% | [5] -4.35%

ON1c2ccc3ccccc3c2C=CC1(c1ccccc1)c1ccccc1
inactive: [1] -12.7% | [2] -2.75% | [3] -12.6% | [4] 23.2% | [5] 10.9%

O=C1CCCc2cc3c(cc21)CC1(Cc2ccccc2C1)C3
inactive: [1] -12.2% | [2] -27.8% | [3] 9.4% | [4] -6.4% | [5] -14.7%

COC(=O)CCC(=O)C(CC(=O)OC)C(=O)CCC(=O)NCCc1ccccc1 (stereo not given)
inactive: [1] -30.1% | [2] -21.9% | [3] -41.5% | [4] 2.4% | [5] -31.4%

OC1COc2c3ccccc3nn2C1 (stereo not given)
inactive: [1] -1.35% | [2] 2.85% | [3] 21.7% | [4] 14.5% | [5] 30.1%

Oc1cc(O)c2c(-c3c(O)c(-c4ccc(O)c(O)c4)[o+]c4cc(O)cc(O)c34)c(O)c(-c3ccc(O)c(O)c3)[o+]c2c1
inactive: [1] 44.4% | [2] 4.85% | [3] 9.6% | [4] 11.1% | [5] 21.8%

COc1ccc(S(=O)c2coc3ccccc3c2=O)cc1 (stereo not given)
inactive: [1] 32.4% | [2] -9.05% | [3] 28.1% | [4] 14.7% | [5] 20.9%

c1ccc2c3nnc(c2c1)SCCCSc1nnc(c2ccccc12)SCCCS3
inactive: [1] -9.3% | [2] -13.3% | [3] -2.5% | [4] 1.6% | [5] -0.95%

C/C(=N/OC1=CC(=O)CC(C)(C)C1)c1ccccc1
inactive: [1] 1.8% | [2] 0.8% | [3] 0.3% | [4] -52.9% | [5] 0.6%

CC(C)N=C(NC#N)NS(=O)(=O)c1cnccc1Nc1ccc(Cl)cc1
inactive: [1] -11.1% | [2] 18.8% | [3] -13% | [4] -1.9% | [5] 24.8%

CC(C)(C)C1CCC2c3c([nH]c4ccccc34)C3C(=O)N(c4ccc(C#N)cc4)C(=O)C3C2C1 (stereo not given)
inactive: [1] 53.3% | [2] 50.2% | [3] 54.9% | [4] 16.9% | [5] 38.8%

Nc1ccc(Cl)cc1[N+](=O)[O-]
inactive: [1] 4.85% | [2] -3.75% | [3] 12.2% | [4] 25.1% | [5] 15.8%

COC(=O)CC(=O)C=P(c1ccccc1)(c1ccccc1)c1ccccc1
inactive: [1] -3.2% | [2] -4.15% | [3] -3.15% | [4] 6.3% | [5] -2.15%

O=C(CCC(=O)C1Cc2ccccc2C1=O)Nc1cccc(C(F)(F)F)c1 (stereo not given)
inactive: [1] -38.8% | [2] -42% | [3] -18.8% | [4] -1.5% | [5] -30.7%

O=Cc1c[nH]c2ccccc12
inactive: [1] -7.7% | [2] 9.95% | [3] 22.8% | [4] -15.6% | [5] 6.25%

COc1ccc(C[C@@H](C(=O)N[C@@H](C)C(N)=O)N(C)C(=O)[C@@H]2CCCN2C(=O)[C@H](CC(C)C)NC(=O)C(C)NC(=O)OCc2ccccc2)cc1 (stereo not given in full) (Cbz-[ξA]LP[NMeY](Me)A-NH2)
inactive: [1] 29.1% | [2] 28.9% | [3] -7.95% | [4] -4% | [5] -44.2%

C/C(=N/NC(=O)NN)c1cccc(O)c1
inactive: [1] 3.1% | [2] -11.8% | [3] -16.6% | [4] 2.15% | [5] -19.2%

C/C=C/C=N/NS(=O)(=O)c1ccc(C)cc1
inactive: [1] 11.3% | [2] 17.8% | [3] -4.1% | [6] -1% | [5] -12.4%

ClC1CC2CCC1C2Br (stereo not given) (tested in a mixture with another compound)
inactive: [1] -19.6% | [2] -14.2% | [3] -21.1% | [6] -0.45% | [5] -17.1%

CCC(=O)Oc1ccc(C(C)(C)CC(C)(C)C)cc1
inactive: [1] 32.2% | [2] -8.85% | [3] 34% | [6] 6.05% | [5] 51.7%

CCCCCCCCCCCCCCCCCC(=O)N/N=C/c1ccc(Cl)cc1
inactive: [1] -6.2% | [2] -8.95% | [3] -11.6% | [6] -2.85% | [5] -25.1%

CCCSS[C@H]1NC(=O)[C@H]1NC(=O)COc1ccccc1
inactive: [1] 31.1% | [2] 8.5% | [3] 1.4% | [6] 19.1% | [5] -3.6%

O=C(Nc1ccc(F)cc1)Nc1ccc(I)cc1
inactive: [1] 13.2% | [2] 1.15% | [3] 5.6% | [6] 17.2% | [5] 8.95%

O=c1cc(-c2ccccc2)c2ccc(O)cc2o1
inactive: [1] -11.8% | [2] 1.45% | [3] 20.4% | [6] 2% | [5] -1.2%
